Screen size: about 5,500 compounds; about 2,000 (36%) were called active. Inconclusive results (about 18%) are left out. No stated cut-off is given here; in the data, active means normalized growth mostly below about 0.91 (no sharp cut-off); inconclusive means no clear call, values can overlap the other calls; inactive means mostly above about 0.92. This is one part of the list.
Assay: chemical genetic growth profiling, strain panel (AID 1159580);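 further: tested at 20 µM; growth read once vehicle control cultures reached saturation at 30 °C; 1 = growth at the plate median or of vehicle wells; lower values mean less growth of the strain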
Details: growth OD
[1] = S. cerevisiae deletion strains, locus YAL013W, strain DEP1, hits give low values
[2] = S. cerevisiae deletion strains, locus YAL040C, strain CLN3, hits give low values
[3] = S. cerevisiae deletion strains, locus YCL061C, strain MRC1 (second series), hits give low values
[4] = S. cerevisiae deletion strains, locus YDR363W, strain ESC2, hits give low values
[5] = S. cerevisiae deletion strains, locus YER002W, strain NOP16, hits give low values
[6] = S. cerevisiae deletion strains, locus YJR075W, strain HOC1, hits give low values
[7] = S. cerevisiae deletion strains, locus YMR263W, strain SAP30, hits give low values
[8] = S. cerevisiae deletion strains, locus YMR307W, strain GAS1, hits give low values
[9] = S. cerevisiae deletion strains, locus YNL153C, strain GIM3, hits give low values
[10] = S. cerevisiae deletion strains, locus YNL175C, strain NOP13, hits give low values
[11] = S. cerevisiae deletion strains, locus YNL197C, strain WHI3, hits give low values
[12] = S. cerevisiae deletion strains, locus YNL224C, strain SQS1, hits give low values
[13] = S. cerevisiae deletion strains, locus YNL322C, strain KRE1, hits give low values
[14] = S. cerevisiae deletion strains, locus YOR083W, strain WHI5 (second series), hits give low values
[15] = S. cerevisiae deletion strains, locus YPL055C, strain LGE1, hits give low values
[16] = S. cerevisiae deletion strains, locus YDL101C, strain DUN1, hits give low values
[17] = S. cerevisiae deletion strains, locus YHR030C, strain SLT2, hits give low values
[18] = S. cerevisiae deletion strains, locus YBR229C, strain ROT2, hits give low values
[19] = S. cerevisiae deletion strains, locus YDR150W, strain NUM1, hits give low values
[20] = S. cerevisiae deletion strains, locus YEL061C, strain CIN8, hits give low values
[21] = S. cerevisiae deletion strains, locus YGR078C, strain PAC10, hits give low values
[22] = S. cerevisiae deletion strains, locus YHR087W, strain rtc3, hits give low values
[23] = S. cerevisiae deletion strains, locus YJR043C, strain POL32, hits give low values
[24] = S. cerevisiae deletion strains, locus YLR039C, strain RIC1, hits give low values
[25] = S. cerevisiae deletion strains, locus YLR058C, strain SHM2 (second series), hits give low values
[26] = S. cerevisiae deletion strains, locus YLR085C, strain ARP6, hits give low values
[27] = S. cerevisiae deletion strains, locus YLR262C, strain YPT6, hits give low values
[28] = S. cerevisiae deletion strains, locus YML094W, strain GIM5, hits give low values
[29] = S. cerevisiae deletion strains, locus YMR219W, strain ESC1, hits give low values
[30] = S. cerevisiae deletion strains, locus YNL298W, strain CLA4 (second series), hits give low values
[31] = S. cerevisiae deletion strains, locus YNR030W, strain Alg12, hits give low values
[32] = S. cerevisiae deletion strains, locus YOL006C, strain TOP1, hits give low values
[33] = S. cerevisiae deletion strains, locus YPL241C, strain CIN2, hits give low values
[34] = S. cerevisiae deletion strains, locus YPR135W, strain CTF4, hits give low values
[35] = S. cerevisiae deletion strains, locus YJL187C, strain SWE1, hits give low values
[36] = S. cerevisiae strains, strain wild type, hits give low values

Measured: normalized growth

C[C@@H](NC(=O)/C(C#N)=C/c1ccc(O)c(O)c1)c1ccccc1
inactive: [1] 0.997 | [2] 0.993 | [3] 0.983 | [4] 1.01 | [5] 0.998 | [6] 0.963 | [7] 1 | [8] 1.01 | [9] 0.978 | [10] 1 | [11] 1 | [12] 1.01 | [13] 1.01 | [14] 1.01 | [15] 0.932

Cc1nn(-c2cccc(Cl)c2)c2oc(=O)cc(C(F)(F)F)c12
inactive: S. cerevisiae deletion strains, locus YAR019C, strain CDC15, hits give low values 0.977 | S. cerevisiae deletion strains, locus YBL105C, strain PKC1, hits give low values 0.966 | S. cerevisiae deletion strains, locus YBR135W, strain CKS1, hits give low values 0.975 | S. cerevisiae deletion strains, locus YBR136W, strain MEC1, hits give low values 0.974 | S. cerevisiae deletion strains, locus YBR160W, strain CDC28, hits give low values 0.974 | S. cerevisiae deletion strains, locus YDL017W, strain CDC7, hits give low values 0.968 | S. cerevisiae deletion strains, locus YDL028C, strain MPS1, hits give low values 0.979 | [16] 0.961 | S. cerevisiae deletion strains, locus YDL108W, strain KIN28, hits give low values 0.968 | S. cerevisiae deletion strains, locus YDL132W, strain cdc53, hits give low values 0.972 | S. cerevisiae deletion strains, locus YDR052C, strain DBF4, hits give low values 0.96 | S. cerevisiae deletion strains, locus YDR054C, strain cdc34, hits give low values 0.973 | S. cerevisiae deletion strains, locus YDR226W, strain ADK1, hits give low values 0.962 | S. cerevisiae deletion strains, locus YFL009W, strain cdc4, hits give low values 0.964 | S. cerevisiae deletion strains, locus YFL029C, strain CAK1, hits give low values 0.976 | S. cerevisiae deletion strains, locus YFR003C, strain YPI1, hits give low values 0.966 | S. cerevisiae deletion strains, locus YFR028C, strain CDC14, hits give low values 0.971 | S. cerevisiae deletion strains, locus YHR205W, strain SCH9, hits give low values 0.615 | S. cerevisiae deletion strains, locus YIL147C, strain SLN1, hits give low values 0.976 | S. cerevisiae deletion strains, locus YJL128C, strain PBS2, hits give low values 0.95 | S. cerevisiae deletion strains, locus YJR016C, strain ILV3, hits give low values 0.976 | S. cerevisiae deletion strains, locus YKL101W, strain HSL1, hits give low values 0.776 | S. cerevisiae deletion strains, locus YKL193C, strain SDS22, hits give low values 0.975 | S. cerevisiae deletion strains, locus YMR001C, strain CDC5, hits give low values 0.962 | S. cerevisiae deletion strains, locus YMR205C, strain PFK2 (second series), hits give low values 0.78 | S. cerevisiae deletion strains, locus YMR277W, strain FCP1, hits give low values 0.98 | S. cerevisiae deletion strains, locus YNL006W, strain LST8, hits give low values 0.977 | S. cerevisiae deletion strains, locus YNL161W, strain CBK1, hits give low values 0.968 | S. cerevisiae deletion strains, locus YNL207W, strain RIO2, hits give low values 0.963 | S. cerevisiae deletion strains, locus YNL222W, strain SSU72, hits give low values 0.975 | S. cerevisiae deletion strains, locus YOL078W, strain AVO1, hits give low values 0.97 | S. cerevisiae deletion strains, locus YOR061W, strain CKA2, hits give low values 0.681 | S. cerevisiae deletion strains, locus YOR329C, strain SCD5, hits give low values 0.964 | S. cerevisiae deletion strains, locus YPL209C, strain IPL1, hits give low values 0.972 | S. cerevisiae deletion strains, locus YPR025C, strain CCL1, hits give low values 0.968 | S. cerevisiae deletion strains, locus YPR106W, strain ISR1, hits give low values 0.979 | S. cerevisiae deletion strains, locus YPR111W, strain DBF20, hits give low values 0.96 | S. cerevisiae deletion strains, strain NNK1, hits give low values 0.978 | S. cerevisiae deletion strains, strain TSCII, hits give low values 0.967
active: S. cerevisiae deletion strains, locus YDL214C, strain PRR2, hits give low values 0.609 | S. cerevisiae deletion strains, locus YDR477W, strain SNF1, hits give low values 0.566 | S. cerevisiae deletion strains, locus YER123W, strain YCK3, hits give low values 0.342 | S. cerevisiae deletion strains, locus YER133W, strain GLC7, hits give low values 0.48 | S. cerevisiae deletion strains, locus YFR019W, strain FAB1, hits give low values 0.572 | S. cerevisiae deletion strains, locus YGR040W, strain KSS1, hits give low values 0.654 | S. cerevisiae deletion strains, locus YGR052W, strain FMP48, hits give low values 0.538 | S. cerevisiae deletion strains, locus YGR092W, strain DBF2, hits give low values 0.367 | [17] 0.154 | S. cerevisiae deletion strains, locus YHR079C, strain IRE1, hits give low values 0.231 | S. cerevisiae deletion strains, locus YHR082C, strain KSP1, hits give low values 0.508 | S. cerevisiae deletion strains, locus YJL095W, strain BCK1, hits give low values 0.359 | S. cerevisiae deletion strains, locus YJL157C, strain FAR1, hits give low values 0.467 | S. cerevisiae deletion strains, locus YJR066W, strain TOR1 (second series), hits give low values 0.552 | S. cerevisiae deletion strains, locus YJR066W, strain TOR1, hits give low values 0.343 | S. cerevisiae deletion strains, locus YKL048C, strain ELM1, hits give low values 0.753 | S. cerevisiae deletion strains, locus YKL067W, strain YNK1, hits give low values 0.705 | S. cerevisiae deletion strains, locus YKL203C, strain TOR2, hits give low values 0.614 | S. cerevisiae deletion strains, locus YLR113W, strain HOG1, hits give low values 0.35 | S. cerevisiae deletion strains, locus YLR133W, strain CKI1, hits give low values 0.545 | S. cerevisiae deletion strains, locus YLR403W, strain SFP1, hits give low values 0.393 | S. cerevisiae deletion strains, locus YML070W, strain DAK1, hits give low values 0.515 | S. cerevisiae deletion strains, locus YNL020C, strain ARK1, hits give low values 0.574 | S. cerevisiae deletion strains, locus YNL183C, strain NPR1, hits give low values 0.464 | S. cerevisiae deletion strains, locus YNL307C, strain MCK1 (second series), hits give low values 0.536 | S. cerevisiae deletion strains, locus YOL136C, strain PFK27, hits give low values 0.342 | S. cerevisiae deletion strains, locus YOR119C, strain RIO1, hits give low values 0.544 | S. cerevisiae deletion strains, locus YOR231W, strain MKK1, hits give low values 0.501 | S. cerevisiae deletion strains, locus YPL031C, strain PHO85, hits give low values 0.535 | S. cerevisiae deletion strains, locus YPL153C, strain RAD53, hits give low values 0.6 | S. cerevisiae deletion strains, locus YPL204W, strain HRR25, hits give low values 0.469 | S. cerevisiae deletion strains, locus YPL256C, strain CLN2, hits give low values 0.201

CCCc1cc(=O)oc2c1c(C)nn2-c1ccccc1
active: [1] 0.932 | [20] 0.885 | [17] 0.432 | [22] 0.862 | [6] 0.869 | [24] 0.786 | [25] 0.923 | [26] 0.539 | [27] 0.744 | [29] 0.938 | [9] 0.864 | [30] 0.839 | [31] 0.875 | [32] 0.599 | [15] 0.799 | [33] 0.782 | [34] 0.552
inactive: [18] 0.94 | [16] 0.954 | S. cerevisiae deletion strains, locus YDL134C, strain PPH21, hits give low values 0.938 | [19] 0.978 | [21] 0.935 | [23] 0.998 | [28] 0.921 | [7] 0.956 | [13] 0.944

CCCc1cc(=O)oc2cc(OCC(=O)OCC)ccc12
inactive: [1] 0.997 | [18] 0.971 | [16] 0.945 | [19] 0.986 | [20] 0.963 | [21] 0.985 | [17] 0.759 | [22] 0.963 | [35] 0.991 | [23] 1 | [6] 0.972 | S. cerevisiae deletion strains, locus YKL190W, strain CNB1, hits give low values 0.995 | [24] 0.925 | [25] 0.991 | [26] 0.913 | [27] 0.958 | [28] 0.883 | [29] 0.987 | [7] 1.03 | [9] 0.98 | [30] 0.961 | [13] 0.995 | [31] 0.965 | [32] 0.864 | [15] 0.922 | [33] 1.04 | [34] 0.82 | [36] 0.99

O=C(O)C1C2CCC1C(O)C2 (stereo unspecified)
inactive: [1] 0.99 | [18] 1.02 | [16] 0.981 | [19] 1 | [20] 1.02 | [21] 0.998 | [17] 0.98 | [22] 0.99 | [35] 1.02 | [23] 1 | [6] 1.02 | [24] 0.967 | [25] 1.02 | [26] 1.03 | [27] 0.968 | [28] 1.01 | [29] 0.998 | [7] 0.998 | [8] 1.01 | [9] 0.976 | [30] 1 | [13] 1 | [31] 1.01 | [32] 0.972 | [15] 1.03 | [33] 0.997 | [34] 0.979 | [36] 0.967

NC(=O)c1ncn(C2OC(CO)C(O)C2O)c1O (stereo unspecified)
inactive: [1] 1.01 | [2] 1.01 | [3] 1.01 | [4] 1.01 | [5] 1 | S. cerevisiae deletion strains, locus YNL128W, strain TEP1, hits give low values 0.998 | [9] 1.02 | [10] 1 | [11] 1.01 | [12] 1 | [14] 1.02

Cc1onc(-c2c(Cl)cccc2Cl)c1NC(=O)O/N=C\c1ccc(N(C)C)cc1
active: [1] 0.807 | [19] 0.693 | [20] 0.338 | [21] 0.861 | [17] 0.12 | [23] 0.769 | [26] 0.0906 | [28] 0.152 | [7] 0.78 | [9] 0.907 | [30] 0.266 | [31] 0.357 | [32] 0.25 | [15] 0.624 | [33] 0.44
inactive: [18] 0.975 | S. cerevisiae deletion strains, locus YCL061C, strain MRC1, hits give low values 0.994 | [16] 0.978 | [22] 1.02 | [6] 1.04 | [24] 0.865 | [25] 0.992 | [27] 0.956 | [29] 1.02 | [13] 0.962 | [34] 0.698 | [36] 0.956

CC[C@@H](C)[C@H]1O[C@]2(CC[C@@H]1C)C[C@@H]1C[C@@H](C/C=C(\C)[C@@H](O[C@H]3C[C@H](OC)[C@@H](O[C@H]4C[C@H](OC)[C@@H](O)[C@H](C)O4)[C@H](C)O3)[C@@H](C)/C=C/C=C3\CO[C@@H]4[C@H](O)C(C)=C[C@@H](C(=O)O1)[C@]34O)O2
active: [1] 0.732 | [4] 0.613 | [33] 0.869
inactive: [2] 1.01 | [3] 0.948 | [5] 1.02 | [10] 1.01 | [11] 1.02 | [12] 0.993 | [14] 0.981

— PubChem BioAssay AID1159580 (chemical genetic matrix, 2015)
